Drawing on PubChem BioAssay (Tox21), this text covers outcome and Potency for 23 molecules.

Records with an inconclusive call do not appear. Calls of active or inactive are those of the source. Unless noted, calls follow the shape of the dose curve; as a rule, active = well fitted curve in the direction sought with a large enough effect in the repeat runs; inconclusive = weak or mixed curves; inactive = flat fitted curve, though single readings scatter.

A short description of experiment [1]: qHTS assay to test for compound auto fluorescence at 535 nm (green) in HEK293 cells (AID 720680).
A short description of experiment [2]: qHTS assay to test for compound auto fluorescence at 460 nm (blue) in HEK293 cell free culture (AID 720681). Summed up:
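Compounds were added to cell-free DMEM with 10% FBS and fluorescence read directly. The blue channel used 405 nm excitation and 460 nm emission, with triamterene as the reference fluorophore.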

The nature of experiment [3]: qHTS assay to test for compound auto fluorescence at 535 nm (green) in HEK293 cell free culture (AID 720682). The gist of the method: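 Steps: dispense DMEM/10% FBS into empty wells; pin in compound or DMSO; measure fluorescence at 485/535 nm. Values are fluorescein equivalents.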
The nature of experiment [4]: qHTS assay to test for compound auto fluorescence at 590 nm (red) in HEK293 cell free culture (AID 720683). The gist of the method:
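Cell-free wells of DMEM with 10% FBS received compound, and intrinsic fluorescence was read at excitation/emission 540/590 nm. Values expressed as equivalence to Rose Bengal sodium.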
On the technique in general: In qHTS, concentration-response curves come from the screen itself.

The nature of experiment [5]: qHTS assay to test for compound auto fluorescence at 590 nm (red) in HepG2 cell free culture (AID 720684). Summed up: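 Rose Bengal sodium served as the reference for red signal. Test compounds were dispensed into serum-containing MEM (10% FBS) without cells, and plates were read at 540/590 nm.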
Experiment [6] is described as follows: qHTS assay to test for compound auto fluorescence at 460 nm (blue) in HepG2 cell free culture (AID 720685). The gist of the method:
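Cell-free plates of MEM plus 10% FBS received 23 nL compound or DMSO vehicle; blue-channel (405/460 nm) intensity scored against triamterene as reference fluorophore.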

Experiment [7] is described as follows: qHTS assay to test for compound auto fluorescence at 535 nm (green) in HepG2 cell free culture (AID 720686).
Experiment [8] can be described thus: qHTS assay to test for compound auto fluorescence at 460 nm (blue) in HepG2 cells (AID 720687). Summed up: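 HepG2 cells in MEM with 10% FBS, attached overnight at 37 C, were exposed to compound or DMSO for 1 hr at 37 C, 5% CO2. Blue fluorescence was read at 405/460 nm, with triamterene as reference fluorophore.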
In experiment [9] the target is Glucocorticoid receptor (Homo sapiens) (UniProt P04150). The experiment is described as follows: qHTS assay to identify small molecule agonists of the glucocorticoid receptor (GR) signaling pathway (AID 720691; active = well fitted activation curve with a large enough effect in the signal ratio in the repeat runs, not every such curve was filed as active; the % refers to the signal ratio). The gist of the method: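 Steps: seed GR-bla HeLa cells, incubate 4 h at 37 C/5% CO2; pin-transfer DMSO-dissolved compounds; incubate 18 h at 37 C; add LiveBLAzer B/G FRET substrate; after 2 h at room temperature, measure fluorescence.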
Sequence of Glucocorticoid receptor (Homo sapiens) (P04150 whole entry, looked up): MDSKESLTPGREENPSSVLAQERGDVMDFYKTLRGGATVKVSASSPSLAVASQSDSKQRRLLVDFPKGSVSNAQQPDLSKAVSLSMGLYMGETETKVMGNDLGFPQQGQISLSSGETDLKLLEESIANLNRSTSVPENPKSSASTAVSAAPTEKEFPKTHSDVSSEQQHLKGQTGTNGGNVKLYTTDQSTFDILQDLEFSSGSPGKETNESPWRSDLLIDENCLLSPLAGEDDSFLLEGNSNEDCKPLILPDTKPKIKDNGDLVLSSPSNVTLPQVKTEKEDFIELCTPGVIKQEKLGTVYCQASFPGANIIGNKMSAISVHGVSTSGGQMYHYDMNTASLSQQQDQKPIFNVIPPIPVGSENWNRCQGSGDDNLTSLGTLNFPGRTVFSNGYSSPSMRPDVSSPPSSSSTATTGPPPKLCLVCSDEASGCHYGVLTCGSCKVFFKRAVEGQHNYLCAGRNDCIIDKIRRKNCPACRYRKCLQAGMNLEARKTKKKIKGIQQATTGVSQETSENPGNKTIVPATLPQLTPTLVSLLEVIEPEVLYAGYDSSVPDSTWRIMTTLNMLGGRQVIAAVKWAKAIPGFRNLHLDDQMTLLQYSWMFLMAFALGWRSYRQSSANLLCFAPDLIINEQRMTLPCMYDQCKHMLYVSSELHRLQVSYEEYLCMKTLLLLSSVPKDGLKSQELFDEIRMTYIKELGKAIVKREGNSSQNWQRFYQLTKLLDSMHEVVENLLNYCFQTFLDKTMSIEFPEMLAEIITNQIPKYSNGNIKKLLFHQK

For experiment [10] the target is unchanged. The experiment is described as follows: qHTS assay to identify small molecule antagonists of the glucocorticoid receptor (GR) signaling pathway (AID 720692; active = well fitted inhibition curve with a large enough effect in the signal ratio in the repeat runs, not every such curve was filed as active; the % refers to the signal ratio; also: potency is read from the fitted curve at half-maximal effect). The gist of the method:
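Antagonism was scored as loss of dexamethasone-driven (5 nM final) reporter signal in HeLa cells bearing a glucocorticoid response element–beta-lactamase construct, after 18 h compound exposure at 37 C and 2 h FRET substrate loading.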

Consider `COc1ccccc1NC(=O)CC(C)=O`, for which the outcome in experiment [1], in experiment [2], in experiment [3], in experiment [4], in experiment [5] and in [6] was inactive. Also, the call in experiment [7] and in experiment [8] was inactive.

For the molecule `C[C@]12CC[C@@H]3c4ccc(O)cc4CC[C@H]3[C@@H]1CCC2=O`, the result in [1], in [2], in experiment [3], in [4], in experiment [5] and in [6] was inactive. Further, the molecule was classed as inactive in experiment [7] and in experiment [8].

On to `CCOCCO`, for which the result in experiment [1], in experiment [2], in experiment [3], in [4], in experiment [5] and in [6] was inactive. Besides, the call in experiment [7] and in [8] was inactive. The Potency result in [9] and in [10] was “inactive” throughout.

`CC1(C)O[C@@H]2[C@@H](CO[C@@]3(COS(N)(=O)=O)OC(C)(C)O[C@@H]23)O1`: the molecule was classed as inactive in experiment [1], in [2], in [3], in experiment [4], in experiment [5] and in [6]. Besides, the call in experiment [7] and in experiment [8] was inactive.

As for `O=C1OC(c2ccc(O)cc2)(c2ccc(O)cc2)c2ccccc21`, the molecule was classed as inactive in experiment [1], in experiment [2], in experiment [3], in [4], in experiment [5] and in experiment [6]. In addition, the result in experiment [7] and in experiment [8] was inactive.

Turning to `O=C1CCCCCN1`, the call in experiment [1], in experiment [2], in experiment [3], in experiment [4], in experiment [5] and in [6] was inactive. The result in experiment [7] and in experiment [8] was inactive.

Take `C#C[C@]1(O)CC[C@H]2[C@@H]3CCC4=CC(=O)CC[C@@H]4[C@H]3CC[C@@]21CC`: the result in [1], in experiment [2], in experiment [3], in experiment [4], in experiment [5] and in experiment [6] was inactive. The call in experiment [7] and in experiment [8] was inactive. The Potency entry in [9] is “inactive”.

For the molecule `CC(=O)OC/C=C(C)/C=C/C=C(C)/C=C/C1=C(C)CCCC1(C)C`, the molecule was classed as inactive in experiment [1], in experiment [2], in experiment [3], in experiment [4], in experiment [5] and in [6]. Also, the molecule was classed as inactive in experiment [7] and in experiment [8].

As for `CCn1cc(C(=O)O)c(=O)c2ccc(C)nc21`, the call in [1], in experiment [2], in [3], in experiment [4], in experiment [5] and in experiment [6] was inactive. Moreover, the outcome in experiment [7] and in experiment [8] was inactive.

As to `OCCCc1ccccc1`, the outcome in [1], in experiment [2], in [3], in experiment [4], in experiment [5] and in experiment [6] was inactive. Moreover, the result in [7] and in experiment [8] was inactive. Moreover, the Potency result in experiment [9] and in [10] was “inactive” each time.

Take `O=C(O)Cc1cccc2ccccc12`: the molecule was classed as inactive in experiment [1], in [2], in experiment [3], in [4], in [5] and in experiment [6]. The molecule was called inactive in [7] and in [8].

Turning to `CCN(CC)CCOC(=O)c1ccc(N)cc1`, the call in [1], in experiment [2], in [3], in experiment [4], in experiment [5] and in experiment [6] was inactive. Also, the outcome in [7] and in experiment [8] was inactive.

Regarding `NC(=O)N1c2ccccc2C=Cc2ccccc21`, the result in [1], in [2], in experiment [3], in experiment [4], in experiment [5] and in experiment [6] was inactive. Besides, the result in experiment [7] and in experiment [8] was inactive.

Take `CC(O)COc1ccccc1` (stereo not given): the call in experiment [1], in [2], in experiment [3], in experiment [4], in experiment [5] and in experiment [6] was inactive. Also, the molecule was called inactive in experiment [7] and in [8]. Moreover, the Potency result in experiment [9] and in experiment [10] was “inactive” throughout.

As to `C=C(C)C(N)=O`, the molecule was classed as inactive in experiment [1], in experiment [2], in experiment [3], in experiment [4], in experiment [5] and in experiment [6]. Besides, the outcome in experiment [7] and in experiment [8] was inactive.

`COc1cc2c(c(OC)c1OC)-c1ccc(OC)c(=O)cc1[C@@H](NC(C)=O)CC2`: the outcome in experiment [1], in experiment [2], in [3], in experiment [4], in [5] and in experiment [6] was inactive. The molecule was called inactive in experiment [7] and in experiment [8]. In experiment [9], the Potency result is “inactive”.

Consider `Cc1c(N(C)C)c(=O)n(-c2ccccc2)n1C`, for which the molecule was called inactive in experiment [1], in experiment [2], in [3], in experiment [4], in [5] and in [6]. For the same molecule, the molecule was called inactive in experiment [7] and in experiment [8]. Besides, the Potency result in experiment [9] and in experiment [10] was “inactive” throughout.

`COC(=O)C1CCC(C(=O)OC)CC1` (stereo not given): the molecule was called inactive in [1], in [2], in [3], in experiment [4], in experiment [5] and in experiment [6]. In addition, the outcome in experiment [7] and in experiment [8] was inactive.

In the case of `Cn1cnc2c1c(=O)[nH]c(=O)n2C`, the call in experiment [1], in experiment [2], in experiment [3], in experiment [4], in [5] and in experiment [6] was inactive. For the same molecule, the molecule was called inactive in [7] and in experiment [8]. Further, the Potency entry in experiment [9] and in [10] was “inactive” each time.

Turning to `Nc1cccc(N)c1`, the molecule was called inactive in experiment [1], in experiment [2], in experiment [3], in experiment [4], in experiment [5] and in experiment [6]. Besides, the outcome in experiment [7] and in experiment [8] was inactive.

Regarding `CC(=O)CCC(C)C`, the molecule was classed as inactive in [1], in experiment [2], in [3], in [4], in [5] and in [6]. Further, the molecule was classed as inactive in [7] and in experiment [8]. Further, the Potency entry in [9] and in experiment [10] was “inactive” each time.

Regarding `C[C@]12CC[C@@H]3c4ccc(O)cc4C[C@@H](CCCCCCCCCS(=O)CCCC(F)(F)C(F)(F)F)[C@H]3[C@@H]1CC[C@@H]2O` (stereo not given in full), the molecule was called inactive in experiment [1], in experiment [2], in [3], in experiment [4], in [5] and in [6]. In addition, the outcome in experiment [7] and in experiment [8] was inactive. The Potency result in experiment [9] is “inactive”. Also, the Potency in [10] is 1.23 µM (active).

For `CN(C)C=O`, the outcome in experiment [1], in experiment [2], in [3], in [4], in experiment [5] and in [6] was inactive. Moreover, the molecule was called inactive in experiment [7] and in [8].
